# Results taken from PubChem BioAssay (Tox21).
# Results filed as inconclusive are left out. Where a call stands in place of a potency, no number is given. Values without a mark were called inactive. The source made the active and inactive calls. Calls follow the shape of the dose curve; as a rule, active = well fitted cell-killing curve with a large enough effect in the repeat runs; inconclusive = weak or mixed curves, or effect the other way; inactive = flat fitted curve, though single readings scatter.
# Test: cAMP Responsive Elements (CRE) small molecule antagonists, cell-based qHTS assay: qHTS cell viability counter screen (AID 2060913); also: nearly all actives have a fitted effect of over 40% in size
# Settings: CRE-bla HEK293T viability, CellTiter-Glo luminescence, 5 h; series mostly up to 92.4 µM
# Excerpt: U.S. Tox21 Program National Center for Advancing Translational Sciences [NCATS] Division of Preclinical Innovation [DPI] U.S. Environmental Protection Agency [EPA] National Institutes of Environmental Health Sciences [NIEHS] National Toxicology Program [NTP] U.S. Food and Drug Administration [FDA] Tox21 Assay Overview: CREB (cyclic-AMP Responsive Element Binding Protein) is a cellular transcription factor. It binds to certain DNA sequences called cAMP Responsive Elements (CRE) and regulates the transcription of the genes. […] This cell line can be used to find agonists/antagonists of the cyclic AMP signaling pathway. The activation of the report gene under culture conditions can be detected by fluorescence intensity. This cell line has been used to screen the Tox21 10K compound library to identify agonists that induce oxidative stress. The cytotoxicity of the Tox21 compound library against the CRE-bla cell line was tested in parallel by measuring the cell viability using CellTiter-Glo assay (Promega, Madison, WI) in the same wells.
# Tox21 Assay Protocol Summary: CRE-bla Hek 293T cells were suspended in assay medium (DMEM containing 10% dialyzed FBS, 0.1 mM NEAA, 1 mM sodium pyruvate and 25 mM HEPES) and dispensed at 2,000 cells/4 uL /well into 1536-well black wall/clear bottom plates using a Multidrop Combi (ThermoFisher Scientific, Waltham, MA) dispenser. After the assay plates were incubated at 37 C/5% CO2 for 18 hrs, 23 nL of compounds dissolved in DMSO, positive controls or DMSO only was transferred to the assay plate by a pintool workstation (Kalypsys, San Diego, CA), followed by addition of 1 uL of 1.25uM NKH477 (0.25 uM as final concentration) in assay medium using a Flying Reagent Dispenser (Aurora Discovery, San Diego, CA). The plates were incubated at 37 C and 5% CO2 for 3 hrs. Then 1 uL of LiveBLAzer B/G FRET substrate (Invitrogen, Carlsbad, CA) was added to each well using Bioraptr Flying Reagent Dispenser (FRD, Aurora Discovery, San Diego, CA). The plates were incubated at room temperature for 2 h, then fluorescence intensities were measured using an Envision plate reader (PerkinElmer, Shelton, CT) at Excitation 405nm, Emission 460nm and 530nm. The % activity was determined from the ratio of 460nm/530nm. For cell viability readout that measures cytotoxicity, 4 uL /well of CellTiter-Glo reagent was added into the assay plates using Bioraptr FRD. After 30 min incubation at room temperature, the luminescence intensity in the assay plates was measured using a ViewLux (PerkinElmer, Shelton, CT) plate reader.
SMILES,Potency,"viability change, negative = cytotoxic"
CN(C)CCN(Cc1ccc(Cl)cc1)c1ccccn1,inactive,
CCN(CC)CCNC(=O)c1c(C)[nH]c(/C=C2\C(=O)Nc3ccc(F)cc32)c1C,inactive,
C1CNCCN1,inactive,
NC(=O)c1ccccc1N,inactive,
COc1cc2nc(N(C)CCCNC(=O)C3CCCO3)nc(N)c2cc1OC (stereo not given),inactive,
C=CC(C)(CCC=C(C)C)OC(=O)c1ccccc1 (stereo not given),inactive,
COC(=O)c1cccc(Cl)c1,inactive,
CCOc1ccc2c(c1)C(C)=CC(C)(C)N2,inactive,
OCCSc1ccccc1,inactive,
CC1=C(C=O)C(C)(C)CCC1,inactive,
O=C(O)/C=C\C(=O)O,inactive,
O=P(O)(O)C(O)(Cc1cccnc1)P(=O)(O)O,inactive,
CCCCC(CC)COC(=O)CCCCCCCCC(=O)OCC(CC)CCCC (stereo not given),inactive,
O=C(O)Cc1c(Cl)ccc(Cl)c1Cl,inactive,
N#CC1(c2ccc(F)cc2)CCC(=O)CC1,inactive,
C=C[Si](OC(C)=O)(OC(C)=O)OC(C)=O,inactive,
Nc1ccncc1N,inactive,
NC(=O)c1ccccc1O,inactive,
CCCCCCCCC/C=C/CC1CC(=O)OC1=O (stereo not given),inactive,
COc1cc2nc(Cl)nc(N)c2cc1OC,inactive,

SMILES,Potency,"viability change, negative = cytotoxic"
N#[N+]c1ccc2c(S(=O)(=O)[O-])cccc2c1O,inactive,
Cc1c(N)cccc1[N+](=O)[O-],inactive,
CCOC(=O)Cn1cccc1-c1nc(-c2ccc(OC)cc2)c(-c2ccc(OC)cc2)s1,inactive,
CCCCCCCCCCCCCCCCCC#N,inactive,
C=C(C)C(=O)OCCO,inactive,
CC(C)(C)NC(=O)[C@@H]1CN(Cc2cccnc2)CCN1C[C@@H](O)C[C@@H](Cc1ccccc1)C(=O)N[C@H]1c2ccccc2C[C@H]1O,inactive,
C/C=C/C=C/C=O,inactive,
Nc1cccc(S(=O)(=O)c2cccc(N)c2)c1,inactive,
Cc1ccccc1OCC(O)CO (stereo not given),inactive,
O=C(O)c1cccc(C(=O)O)c1,inactive,
CCCCN(CCCC)CCC(O)c1cc2c(Cl)cc(Cl)cc2c2cc(C(F)(F)F)ccc12 (stereo not given),inactive,
CCCCc1ccc2cccc(S(=O)(=O)O)c2c1,inactive,
N[C@@H](Cc1ccc(O)cc1)C(=O)O,,-0.963% [at 8.39 µM]
CCCCCc1ccc(N)cc1,inactive,
Cc1c(C(=O)O)c(O)cc2c1C(=O)c1c(O)c([C@@H]3O[C@H](CO)[C@@H](O)[C@H](O)[C@H]3O)c(O)c(O)c1C2=O,inactive,
Cc1ccc2c(c1)OCC(=O)CO2,inactive,
FC(F)(F)C(F)(F)C(F)(F)C(F)(F)C(F)(F)C(F)(F)C(F)(F)C(F)(F)Br,inactive,
CNCCCC1c2ccccc2C=Cc2ccccc21,inactive,
Cc1nc2n(c(=O)c1CCN1CCC(c3noc4cc(F)ccc34)CC1)CCC[C@H]2O,,2.27% [at 18.9 µM]
O=C1OC2(c3ccc(O)cc3Oc3cc(O)ccc32)c2ccc(N=C=S)cc21,inactive,
